Test results: the supplement of paper PMC6555819

Experiments:
Assay in all cases: PBM binding z-score (relative to random genomic background probes); higher = stronger binding; sequences stand for … in GC…GCGATTGACAGCGTAGAATGAAGG
[1] = tested on: FXR:RXRa (NR concentration 270 nM, RXRa partner concentration 90 nM)
How it was run: (§1)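 On custom Agilent 4×180K arrays, double-stranded probes with 34-nt variable regions carried direct-repeat seeds, single-nucleotide variants, half-site ablations or random human genomic background. Ligand-free nuclear receptor dimers were applied for 1 h, and binding was read with antibodies against each partner (one per run). Binding z-scores come from regression-normalized fluorescence, with the random background probes as reference.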

[2] = tested on: LXRa:RXRa (NR concentration 270 nM, RXRa partner concentration 90 nM)
How it was run: as §1

[3] = tested on: LXRa homodimer (NR concentration 270 nM)
How it was run: as §1

[4] = tested on: LXRb:RXRa (NR concentration 270 nM, RXRa partner concentration 90 nM)
How it was run: as §1

[5] = tested on: LXRb homodimer (NR concentration 270 nM)
How it was run: as §1

[6] = tested on: PPARa:RXRa (NR concentration 270 nM, RXRa partner concentration 90 nM)
How it was run: as §1

[7] = tested on: PPARg:RXRa (NR concentration 180 nM, RXRa partner concentration 90 nM)
How it was run: as §1

[8] = tested on: PPARg:RXRa 270nM:90nM, anti-RXR (NR concentration 270 nM, RXRa partner concentration 90 nM)
How it was run: as §1

[9] = tested on: PPARg:RXRa 30nM:10nM, anti-RXR (NR concentration 30 nM, RXRa partner concentration 10 nM)
How it was run: as §1

[10] = tested on: PPARg:RXRa 90nM:30nM, anti-RXR (NR concentration 90 nM, RXRa partner concentration 30 nM)
How it was run: as §1

[11] = tested on: PPARg:RXRa DBDmut IVT, anti-RXR (DBD mutation: RXRa K156A/R161A, NR concentration 270 nM, RXRa partner concentration 90 nM)
How it was run: as §1

[12] = tested on: PPARg:RXRa IVT, anti-PPARg (NR concentration 270 nM, RXRa partner concentration 90 nM)
How it was run: as §1

[13] = tested on: PPARg DBDmut:RXRa IVT, anti-PPARg (DBD mutation: PPARg1 K132A/R137A, NR concentration 270 nM, RXRa partner concentration 90 nM)
How it was run: as §1

[14] = tested on: PPARg DBDmut IVT, anti-PPARg (DBD mutation: PPARg1 K132A/R137A, NR concentration 270 nM)
How it was run: as §1

[15] = tested on: PPARg homodimer (NR concentration 180 nM)
How it was run: as §1

[16] = tested on: PXR:RXRa (NR concentration 270 nM, RXRa partner concentration 90 nM)
How it was run: as §1

[17] = tested on: PXR homodimer (NR concentration 270 nM)
How it was run: as §1

[18] = tested on: RARa:RXR (NR concentration 270 nM, RXRa partner concentration 90 nM)
How it was run: as §1

[19] = tested on: RARa homodimer (NR concentration 270 nM)
How it was run: as §1

[20] = tested on: RARb:RXRa (NR concentration 270 nM, RXRa partner concentration 90 nM)
How it was run: as §1

Sequence	PBM binding z-score [1]	PBM binding z-score [2]	PBM binding z-score [3]	PBM binding z-score [4]	PBM binding z-score [5]	PBM binding z-score [6]	PBM binding z-score [7]	PBM binding z-score [8]	PBM binding z-score [9]	PBM binding z-score [10]	PBM binding z-score [11]	PBM binding z-score [12]	PBM binding z-score [13]	PBM binding z-score [14]	PBM binding z-score [15]	PBM binding z-score [16]	PBM binding z-score [17]	PBM binding z-score [18]	PBM binding z-score [19]	PBM binding z-score [20]
CAAACTAGGTCAAGGCCAAAGTCGGTTTGTGCCA	3.98	2.52	0.111	1.71	-0.0886	4.91	8.07	6.77	4.34	6.26	8.27	8.75	3.6	3.41	3.12	1.8	-0.0922	2.28	-0.0524	4.25
ATCGAAAGGTCGTGAGGGGAGTATACAGAAAGGC	5.36	4.07	0.475	3.55	1.22	5.08	3.7	4.21	1.39	3.1	0.526	2.01	1.57	0.649	2.22	2.99	0.725	3.78	0.753	4.03
TCATATGGGTAAAAGGTGAAAGTCGGTGTGGTAA	1.33	1.38	-0.164	1.62	-0.571	4.91	8.23	7.44	7.67	8.21	4.48	4.52	0.558	0.338	1.03	1.61	-0.132	2.3	0.788	1.85
ATCGAAAGGTCGAAGGTGAGTGTACCCACCCGAA	4.5	3.39	0.164	2.8	0.755	4.8	4.86	4.69	2.15	3.8	-0.0432	2.32	1.7	0.661	1.79	3.07	0.136	4.01	-0.116	3.86
TCTAGTTGGTCACGGAAGTCACACACGACGGGTA	0.525	0.526	0.27	0.598	0.323	1.21	1.27	1.85	3.33	2.65	2.3	2.31	1.45	0.841	1.08	0.653	0.0861	1.01	1.21	1.65
GCTGCTAGGTCCGGTTGGTCAGCTAACGGGTACG	-0.467	-0.521	-0.707	-1.05	-0.916	-0.619	-0.571	-0.342	-0.72	-0.851	-0.426	-0.34	-1.47	-1.49	-1.32	-0.574	-0.913	-0.552	-1.7	0.0828
TCTTGTAGATCAAGGAGGTTAAGAAAGCCTGAGT	0.502	0.513	-0.308	0.459	-0.443	1.27	-0.429	1.44	2.7	1.77	1.66	0.772	0.58	0.0101	0.474	0.734	0.408	0.789	-0.0638	0.468
CCTACTGGGCCACCAAAGGTCATTGATTCAGTGA	3.72	5.73	6.47	4.95	0.575	4.69	5	5.44	2.81	4.94	5.36	5.74	1.31	0.0425	4.38	5.69	2.75	6.23	2.56	4
AATACAGGGTCACTAGGCCACAGTAGGTACGAAT	6.38	4.76	1.17	4.02	1.04	6.17	8.82	7.43	4.24	6.72	4.65	6.73	4.31	2.11	3.96	3.36	0.57	4.14	1.37	4.27
ACTCGGAGGACAAAGGTCATAGCTACGCCAGTGA	6.1	5.52	4.19	4.73	0.856	6.18	8.47	7.15	6.46	8.09	1.2	4.45	0.463	0.599	3.32	5.22	0.775	5.76	1.36	4.83
TCATATAGGTATAGGTGAAAGTCGAACGATATGA	0.449	0.366	-0.346	0.177	-0.47	1.42	1.72	2.44	3.51	3.05	2.01	1.55	0.818	1.13	0.0595	0.316	0.0974	0.665	0.0245	0.587
CAAACTAGGTCAAGGTAAAAGTCGGTTTGTGCCA	3.54	2.52	0.259	1.97	0.356	4.86	8.27	7.09	4.93	6.9	8.78	8.76	1.41	0.73	1.61	1.54	-0.0973	2.24	0.604	4.42
ATCTCTACGTAAAAGTTCAGTGAATCCCGAGGAT	0.535	1.12	1.27	0.881	1.33	0.835	0.595	1.55	0.654	1.25	-0.177	0.157	1.69	2.47	0.954	1.69	1.8	0.802	1.16	2.35
ATCTCTAGGTAAGACTCAGTTCCGTGAAGAACGC	0.132	0.397	0.225	0.111	0.896	-0.155	-0.0539	0.0133	-0.0195	0.0962	1.81	0.672	-0.309	0.647	0.0237	0.093	0.39	-0.00835	0.872	-0.0314
CAAACTAGGTGACCGGAAGGTCAAAGTCCGCATG	6.44	4.09	4.16	3.51	0.36	4.99	6.71	5.5	3.01	5.06	7.47	7.68	2.87	3.33	3.59	4.49	1.01	5.41	0.811	3.81
